hgDAF12 agonist – activates the H. glycines DAF-12 receptor ligand-binding domain; actives 1.8% (n = 370,000); activation, % at 6.8 µM; HEK293 GAL4-hgDAF12 UAS-luciferase reporter, agonist luminescence; normalized to butyrate control;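 active = activation above a cutoff set at the mean of all screened compounds plus 3 SD, cut at about 10% in these data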;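 also: 0% = DMSO wells and 100% = sodium butyrate wells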
ssDAF12 agonist – S. stercoralis DAF-12 activation, primary screen; HEK293 ssDAF-12/GRIP1 lit1-tk-luc reporter, luminescence; % of 3 µM dafachronic acid response; activation, % at 6.8 µM; actives 1% (n = 370,000); AID 652126;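 active = activation above the mean over all tested compounds plus 3 SD, cut at about 0.9% in these data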;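 also: 0% = DMSO-only wells and 100% = 3 µM delta7-dafachronic acid wells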
DAX1 inh-1 – blocks DAX1 repression of SF-1 activated StAR promoter; HEK293T StAR-luciferase reporter, SF-1/DAX-1 repression relief; inhibition, % at 6.8 µM; actives 1.1% (n = 370,000);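 active = inhibition above the mean over all tested compounds plus 3 SD, cut at about 3.6% in these data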;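 also: 0% = DAX-1 cells with DMSO and 100% = cells lacking DAX-1 with DMSO; higher inhibition means more luminescence from relief of DAX-1 repression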
hcDAF12 agonist – activates DAF-12 receptor from parasite H. contortus. HEK293 hcDAF-12 lit1-tk-luc reporter, luminescence; 0% DMSO, 100% Δ7-dafachronic acid. activation, % at 6.8 µM. actives 1.4% (n = 370,000). AID 652067;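 active = activation above the mean of all tested compounds plus 3 SD, cut at about 5.5% in these data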;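 also: 100% = response to 3 µM Δ7-dafachronic acid high control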
GAA850 FXN act – frataxin GAA850 promoter activation | HEK293 lucGAA850 FXN promoter luciferase reporter, 24 h; percent of 10 µM SAHA response | activation, % at 6 µM | actives 0.56% (n = 360,000) | AID 540364;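 active = activation above the average of all compounds screened plus 3 SD, cutoff fixed separately per campaign, cut at about 7.5% in these data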;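 also: 0% = DMSO wells and 100% = 10 µM SAHA wells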
DAX1 inh-2 – inhibits human nuclear receptor DAX1; inhibition, % at 6.75 µM; actives 0.99% (n = 340,000); HEK293 Gal4-DAX1 luciferase reporter, luminescence; P51843;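 active = inhibition above the mean over all tested compounds plus 3 SD, cut at about 4.2% in these data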;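 also: 0% = DAX1-transfected cells with DMSO and 100% = empty-vector control cells with DMSO; inhibition shows as a rise in luminescence from relieved DAX1 repression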
Target sequence (P51843 207-470 limits assumed): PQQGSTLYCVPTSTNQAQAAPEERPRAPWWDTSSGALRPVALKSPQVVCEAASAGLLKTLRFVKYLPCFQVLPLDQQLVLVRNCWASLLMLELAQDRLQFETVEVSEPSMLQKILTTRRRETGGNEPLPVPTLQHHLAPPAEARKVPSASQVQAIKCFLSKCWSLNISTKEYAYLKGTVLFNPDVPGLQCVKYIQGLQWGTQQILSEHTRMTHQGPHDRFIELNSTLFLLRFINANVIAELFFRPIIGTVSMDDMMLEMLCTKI
LXR ag – LXR-beta agonism as hcDAF-12 counter-screen | shares compounds with hcDAF12 agonist | HEK293 Gal4-LXR tk-luc reporter, luminescence, 24 h; normalized: DMSO 0%, positive control 100% | activation, % at 6.8 µM | 3,400 tested, under 10 active;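 active = mean percent activation of the reporter above a cutoff set as the average over tested compounds plus their standard deviation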
Target sequence (P55055 whole entry, looked up, the tested form may be a part): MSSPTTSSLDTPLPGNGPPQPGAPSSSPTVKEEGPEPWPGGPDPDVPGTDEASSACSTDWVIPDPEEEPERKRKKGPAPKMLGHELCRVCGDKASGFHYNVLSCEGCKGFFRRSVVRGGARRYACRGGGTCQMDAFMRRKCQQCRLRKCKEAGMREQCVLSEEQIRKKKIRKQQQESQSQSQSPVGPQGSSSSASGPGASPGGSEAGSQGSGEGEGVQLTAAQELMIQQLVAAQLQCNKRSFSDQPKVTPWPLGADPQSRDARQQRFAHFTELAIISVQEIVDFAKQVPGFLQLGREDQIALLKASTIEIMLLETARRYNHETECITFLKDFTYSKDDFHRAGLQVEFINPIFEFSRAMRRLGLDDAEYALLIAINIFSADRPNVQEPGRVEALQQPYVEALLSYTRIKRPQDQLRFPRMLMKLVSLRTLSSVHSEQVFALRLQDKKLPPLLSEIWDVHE
hcDAF12 ag – confirmation of H. contortus DAF-12 agonists | shares compounds with hcDAF12 agonist | HEK293 hcDAF-12 lit1-tk-luc reporter, luminescence; % of Δ7-dafachronic acid response | activation, % at 6.8 µM | actives 61% (n = 3,400);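 active = mean activation across triplicate tests above the threshold derived from the earlier primary screen, cut at about 5.5% in these data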;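 also: 0% = DMSO only wells and 100% = 3 µM Δ7-dafachronic acid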
hgDAF12 conf – hgDAF-12 agonism, confirmation assay | HEK293 GAL4-hgDAF12 luciferase reporter, agonist mode; percent of butyrate response | AID 743050 | shares compounds with hgDAF12 agonist | activation, % at 6.8 µM | actives 80% (n = 3,300);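 active = mean activation over triplicate wells above the hit cutoff derived from the earlier primary screen, cut at about 11% in these data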;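 also: 0% = DMSO low control and 100% = 2 mM sodium butyrate high control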
LXRb DAF12 ctr – activates human LXR-beta, counter-screen for DAF-12 agonists. shares compounds with hgDAF12 agonist. HEK293 Gal4-LXR luciferase reporter, 24 h. activation, % at 6.8 µM. 3,300 tested, under 10 active;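 active = mean activation of the triplicate above a set limit carried over from the primary screen, none filed active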
Numbers without * were called inactive. Hits are enriched below; roughly 4.5% of the tested compounds scored in any of these assays.

For COc1ccc2cc(C(N)=O)c(=Nc3ccccc3)oc2c1 the results were hgDAF12 agonist 13.9*, ssDAF12 agonist 0.3, DAX1 inh-1 4.3*, hcDAF12 agonist 13.8*, GAA850 FXN act 1.1, DAX1 inh-2 1.9, LXR ag 0.7, hcDAF12 ag 1.6, hgDAF12 conf 12.8* and LXRb DAF12 ctr 0.6.
Screening CCCCN(C)C(=O)c1cc2cc3ccc(OC)cc3nc2s1 returned hgDAF12 agonist 17.5*, ssDAF12 agonist 0.3, DAX1 inh-1 3.5, hcDAF12 agonist 7.0*, GAA850 FXN act 3.5, DAX1 inh-2 -1.3, LXR ag 1.4, hcDAF12 ag 7.1*, hgDAF12 conf 15.8* and LXRb DAF12 ctr 1.0.
`c1ccc2c(-c3csc(-c4ccncc4)n3)c[nH]c2c1` gave hgDAF12 agonist 28.4*, ssDAF12 agonist 1.6*, DAX1 inh-1 0.9, hcDAF12 agonist 13.1*, GAA850 FXN act 6.0, DAX1 inh-2 -0.9, LXR ag 0.7, hcDAF12 ag 14.0*, hgDAF12 conf 15.3* and LXRb DAF12 ctr 0.4.
`O=C(Nc1ccc(N=Nc2ccccc2)cc1)c1ccc(Cl)cc1Cl` gave hgDAF12 agonist 1.9, ssDAF12 agonist -1.2, DAX1 inh-1 1.0, hcDAF12 agonist -0.5, GAA850 FXN act 5.0 and DAX1 inh-2 0.0.
c1ccc(Nc2nc3ccccc3o2)cc1 was read as hgDAF12 agonist 14.2*, ssDAF12 agonist 0.9*, DAX1 inh-1 3.2, hcDAF12 agonist 8.1*, GAA850 FXN act 7.0, DAX1 inh-2 1.9, LXR ag 1.4, hcDAF12 ag 8.3*, hgDAF12 conf 21.4* and LXRb DAF12 ctr 0.9.
CN(C)c1ccc(NC(=O)C(=O)C2C(=O)Nc3ccccc32)cc1 (stereo not given) was read as hgDAF12 agonist 2.4, ssDAF12 agonist 0.2, DAX1 inh-1 0.5, hcDAF12 agonist 2.7, GAA850 FXN act 0.6 and DAX1 inh-2 0.2.
CN(C)CCCN(C(=O)c1sc2ccccc2c1Cl)c1nc2ccc(F)cc2s1 was read as hgDAF12 agonist 3.5, ssDAF12 agonist -0.1, DAX1 inh-1 1.1, hcDAF12 agonist 7.6*, GAA850 FXN act 2.1, DAX1 inh-2 0.2, LXR ag 0.4 and hcDAF12 ag 8.0*.
Cc1ccc(-c2cc(-c3cccc(F)c3)n[nH]2)c(O)c1 was read as hgDAF12 agonist 13.5*, ssDAF12 agonist 2.5*, DAX1 inh-1 4.2*, hcDAF12 agonist 12.7*, GAA850 FXN act 3.5, DAX1 inh-2 5.0*, LXR ag 1.2, hcDAF12 ag 7.6*, hgDAF12 conf 16.9* and LXRb DAF12 ctr 0.9.
Screening COc1ccc(NC(=O)n2ncc3c(C)cccc32)cc1 returned hgDAF12 agonist 14.1*, ssDAF12 agonist 0.4, DAX1 inh-1 2.8, hcDAF12 agonist 11.5*, GAA850 FXN act 3.6, DAX1 inh-2 3.6, LXR ag 1.5, hcDAF12 ag 10.6*, hgDAF12 conf 20.9* and LXRb DAF12 ctr 0.9.
`O=[N+]([O-])c1ccccc1-c1cc(-c2ccccc2O)n[nH]1` gave hgDAF12 agonist 16.0*, ssDAF12 agonist 0.8, DAX1 inh-1 2.2, hcDAF12 agonist 7.9*, GAA850 FXN act 7.5, DAX1 inh-2 0.9, LXR ag 0.7, hcDAF12 ag 3.9, hgDAF12 conf 12.9* and LXRb DAF12 ctr 0.4.
For O=c1c2ccccc2[nH]c(=S)n1CCc1ccccc1 the results were hgDAF12 agonist 9.7, ssDAF12 agonist 0.0, DAX1 inh-1 0.9, hcDAF12 agonist 8.1*, GAA850 FXN act 2.6, DAX1 inh-2 1.2, LXR ag 0.5 and hcDAF12 ag 5.7*.
Screening O=C(CN1CCN(S(=O)(=O)c2ccc(F)cc2)CC1)NC1CCCC1 returned hgDAF12 agonist -0.4, ssDAF12 agonist -1.1, DAX1 inh-1 2.4, hcDAF12 agonist -0.7, GAA850 FXN act -0.3 and DAX1 inh-2 0.0.
`COc1ccc(NC(=O)c2sc(SCc3ccccc3)nc2N)cc1` gave hgDAF12 agonist -0.2, ssDAF12 agonist -0.6, DAX1 inh-1 0.3, hcDAF12 agonist -1.0, GAA850 FXN act 0.3 and DAX1 inh-2 0.2.
For Cc1ccc(C)c(NC(=O)c2cc3ccccn3n2)c1 the results were hgDAF12 agonist 20.7*, ssDAF12 agonist 0.2, DAX1 inh-1 3.6*, hcDAF12 agonist 7.8*, GAA850 FXN act 6.5, DAX1 inh-2 0.6, LXR ag 1.0, hcDAF12 ag 2.8, hgDAF12 conf 18.2* and LXRb DAF12 ctr 0.8.
Screening CCN(CC)c1ccc(/C=C/C(=O)C2C(=O)C=C(C)OC2=O)cc1 (stereo not given) returned hgDAF12 agonist 18.8*, ssDAF12 agonist 0.3, DAX1 inh-1 2.5, hcDAF12 agonist 7.7*, GAA850 FXN act 6.1, DAX1 inh-2 0.3, LXR ag 0.4, hcDAF12 ag 4.2, hgDAF12 conf 7.9 and LXRb DAF12 ctr 0.3.
COc1ccccc1OCC(=O)Nc1ccc2c(c1)OCCO2 was read as hgDAF12 agonist 4.3, ssDAF12 agonist -0.1, DAX1 inh-1 0.7, hcDAF12 agonist 1.0, GAA850 FXN act 1.8 and DAX1 inh-2 1.1.
`O=C(Nc1ccc2[nH]ccc2c1)c1ccc(F)cc1` gave hgDAF12 agonist 15.9*, ssDAF12 agonist 1.5*, DAX1 inh-1 3.0, hcDAF12 agonist 8.2*, GAA850 FXN act 2.8, DAX1 inh-2 -2.8, LXR ag 1.7, hcDAF12 ag 5.9*, hgDAF12 conf 20.5* and LXRb DAF12 ctr 1.2.
Screening O=C(N/N=C/c1c[nH]c2ccccc12)c1cc(-c2ccc3ccccc3c2)n[nH]1 returned hgDAF12 agonist 24.8*, ssDAF12 agonist -0.1, DAX1 inh-1 -0.7, hcDAF12 agonist 7.9*, GAA850 FXN act 0.4, DAX1 inh-2 -0.9, LXR ag 0.5, hcDAF12 ag 2.2, hgDAF12 conf 5.1 and LXRb DAF12 ctr 0.1.
CCCCNC(=O)Cn1c(=O)c2c(ncn2CCC(C)C)n(Cc2ccccc2)c1=O was read as hgDAF12 agonist -1.6, ssDAF12 agonist -1.1, DAX1 inh-1 -0.2, hcDAF12 agonist -1.9, GAA850 FXN act -2.1 and DAX1 inh-2 -1.8.

Source: PubChem
